Source: PubChem
TDP1 cell noCPT = qHTS for Inhibitors of human tyrosyl-DNA phosphodiesterase 1 (TDP1): qHTS in cells in absence of CPT. 420,000 tested, 15% active. Potency, µM (highest dose often 46.2 µM), for the others: at the highest dose activity change, negative = growth inhibition, most hits filed as inhibitors. AID 686978, 2013. DT40 Tdp1-/- hTDP1 cells, no CPT, ATP luminescence, 48 h; also: potency is read from the fitted curve at half-maximal effect; nearly all actives have a fitted effect of over 55% in size
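Chicken DT40 Tdp1-/- cells stably complemented with human TDP1 were seeded at 400 cells/well with DMSO in place of 20 nM camptothecin. After compound pinning, cells grew at least 48 hr at 37 °C; viability read by CellTiter-Glo luminescence.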
ELG1 DNA repair = inhibitors of ELG1-dependent DNA repair in HEK293T cells; AID 504467; 330,000 tested, 2.3% active; Potency, µM (series often up to 46.1 µM), inactives show at the highest dose activity change, negative = inhibition, hits mostly inhibitors; HEK293T ELG1-luciferase reporter, luminescence, 16 h; DNA damage induced by 5-fluorouridine; also: potency is read from the fitted curve at half-maximal effect; nearly all actives have a fitted effect of over 55% in size
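DMSO vehicle served as the neutral condition. Each well held 2,000 cells given 5-fluorouridine plus compound; after 16 hr at 37 °C/5% CO2, ONE-Glo was added and luciferase measured 30 min later.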
IL-1B inflam inh = blocks inflammasome-driven IL-1 beta release; AID 743279; THP-1 LPS/ATP IL-1B secretion, AlphaLISA, 16 h; active compounds read low; 360,000 tested, 4.7% active; activity change, % at 57.5 µM; in the data active = activity change below about -50%; inconclusive = mostly about -30% to -49%
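Secreted IL-1B measured by AlphaLISA bead assay after 16 h compound exposure of THP-1 cells; compounds (final up to 57.5 uM) added 1 h before LPS (250 ng/mL) and ATP (1.25 mM) stimulation; lower signal means less secretion.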
RORgamma inh = inhibitors of mouse ROR gamma transcriptional activity; P51450; Drosophila S2 Gal4-RORgamma UAS-luciferase reporter, 20 h; Potency, µM (series often up to 53.6 µM), without a hit: at the highest dose activity change, negative = inhibition, usual class: inhibitors; 310,000 tested, 5.4% active; AID 2551; also: potency is read from the fitted curve at half-maximal effect; nearly all actives have a fitted effect of over 60% in size
Target sequence (P51450 whole entry, looked up, the tested form may be a part): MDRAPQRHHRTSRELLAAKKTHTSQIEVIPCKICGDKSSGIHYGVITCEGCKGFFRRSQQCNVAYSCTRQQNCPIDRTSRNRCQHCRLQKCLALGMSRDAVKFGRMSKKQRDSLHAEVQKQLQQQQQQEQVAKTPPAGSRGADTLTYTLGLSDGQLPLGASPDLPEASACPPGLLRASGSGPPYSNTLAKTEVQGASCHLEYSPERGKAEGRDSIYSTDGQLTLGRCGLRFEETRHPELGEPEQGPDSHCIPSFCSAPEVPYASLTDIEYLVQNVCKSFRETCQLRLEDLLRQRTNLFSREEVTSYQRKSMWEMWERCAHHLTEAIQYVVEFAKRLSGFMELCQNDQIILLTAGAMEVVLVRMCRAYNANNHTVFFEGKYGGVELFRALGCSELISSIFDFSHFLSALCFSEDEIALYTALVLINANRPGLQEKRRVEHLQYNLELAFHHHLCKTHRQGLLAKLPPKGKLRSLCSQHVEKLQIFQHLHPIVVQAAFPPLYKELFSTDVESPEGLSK
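Using a luciferase readout, inhibitors were identified by reduced reporter activity in Drosophila cells coexpressing a copper-inducible Gal4–ROR gamma fusion and UAS-driven Photinus luciferase, incubated 20 hr after 700 uM copper sulfate.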
VP16 counter = counter-screen for ROR gamma inhibitors: Gal4-VP16 reporter; 310,000 tested, 3.5% active; Drosophila S2 Gal4-VP16 UAS-luciferase, luminescence, 20 h; AID 2546; Potency, µM (doses to about 53.6 µM), for the others: at the highest dose activity, negative = inhibition, most hits filed as inhibitors;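 also: Gal4-VP16 expression switched on by copper sulfate through the metallothionein promoter; potency is read from the fitted curve at half-maximal effect; nearly all actives have a fitted effect of over 50% in size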
TDP1 cell CPT = growth inhibition of DT40 Tdp1-/-;hTDP1 cells with camptothecin (screen for TDP1 inhibitors); AID 686979; 420,000 tested, 12% active; chicken DT40 Tdp1-/-;hTDP1 cells + 20 nM CPT, ATP luminescence, 48 h; Potency, µM (highest dose often 46.2 µM), for the others: at the top dose activity change, negative = growth inhibition, usual class: inhibitors; also: potency is read from the fitted curve at half-maximal effect; nearly all actives have a fitted effect of over 55% in size
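Chicken DT40 Tdp1-/- cells stably complemented with human TDP1 were seeded at 400 cells/well in medium containing 20 nM camptothecin, exposed to pin-transferred compounds, and grown at 37 °C for at least 48 hr. Viability was read as ATP luminescence.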
Active calls of the source: *; [ ] = another dose, or the depositor's remark. Only some compounds are listed: those with a hit (about 21% of all), similar ones and a draw of the others. Unless noted, calls follow the shape of the dose curve; as a rule, active = well fitted curve in the direction sought with a large enough effect; inconclusive = small, poorly fitted or top-dose-only effect, or another doubt; inactive = no such curve, though single readings can be large; an effect the other way counts as inactive or inconclusive. % is scaled to controls: 0 for no effect and ±100 for the full control effect.

`CC(C)(Oc1ccc(Cl)cc1)C(=O)NCCN1C(=O)S/C(=C/c2cccnc2)C1=O` gave TDP1 cell noCPT inconclusive, ELG1 DNA repair inconclusive, IL-1B inflam inh -91*, RORgamma inh -65%, VP16 counter inconclusive and TDP1 cell CPT inconclusive.
Cc1cc(C)n(-c2nc(C)nc3sc4c(c23)CCC(C)C4)n1 (stereo unspecified) was read as TDP1 cell noCPT -13%, ELG1 DNA repair -15%, IL-1B inflam inh 6, RORgamma inh inconclusive, VP16 counter 6% and TDP1 cell CPT -13%.
CCCNC(=O)c1cc(C2CCCN(C(=O)c3ccc(OC)cc3)C2)on1 (stereo unspecified) was read as TDP1 cell noCPT -27%, IL-1B inflam inh -7 and TDP1 cell CPT -8%.
For COc1cccc(NC(=O)CCNC(=O)Cn2cnc3ccccc3c2=O)c1 the results were TDP1 cell noCPT 5% and TDP1 cell CPT 4%.
For CC(C)[C@@H](CO)N(C)S(=O)(=O)c1ccccc1Br the results were TDP1 cell noCPT -15%, ELG1 DNA repair 13%, IL-1B inflam inh 8 and TDP1 cell CPT -11%.
Screening O=C(CSC1=NCCS1)NC(NC(=O)CSC1=NCCS1)c1ccccc1 returned TDP1 cell noCPT -28%, ELG1 DNA repair -2%, IL-1B inflam inh -22, RORgamma inh inconclusive, VP16 counter 8% and TDP1 cell CPT -2%.
CN(C)c1ccc(Cl)c(NC(N)=S)c1 was read as TDP1 cell noCPT -27%, IL-1B inflam inh 21 and TDP1 cell CPT -28%.
Screening CCN1C[C@@H]2[C@@H]3C(=O)N(Cc4ccccc4)C(=O)[C@@H]3[C@](CC)(C1=O)N2C(=O)c1ccccc1 returned TDP1 cell noCPT 0%, IL-1B inflam inh 22 and TDP1 cell CPT 5%.
Screening Cc1ccc2cc(CN(c3ccccc3C)S(=O)(=O)c3ccccc3)c(=O)[nH]c2c1 returned TDP1 cell noCPT inconclusive, ELG1 DNA repair -29%, IL-1B inflam inh 21, RORgamma inh 8%, VP16 counter -12% and TDP1 cell CPT inconclusive.
Screening COc1ccc(-c2ccc(/C=C3/C(=N)N4C=CSC4=NC3=O)o2)c([N+](=O)[O-])c1 returned TDP1 cell noCPT inconclusive, ELG1 DNA repair inconclusive, IL-1B inflam inh 6, RORgamma inh 2.5µM*, VP16 counter 3.5µM* and TDP1 cell CPT -30%.
For Cc1ccc(Cn2c(O)c(N=NC(=S)Nc3ccccc3F)c3ccccc32)cc1 the results were TDP1 cell noCPT 5.8µM*, ELG1 DNA repair 5.2µM*, IL-1B inflam inh -6, RORgamma inh 4µM*, VP16 counter 7.1µM* and TDP1 cell CPT 6.5µM*.
Cc1ccc(CNC(=O)COC(=O)Cc2ccc(-c3ccccc3)cc2)cc1 was read as TDP1 cell noCPT inconclusive, ELG1 DNA repair -13%, IL-1B inflam inh 13, RORgamma inh 1%, VP16 counter 4% and TDP1 cell CPT inconclusive.
`CCc1nc2ccc(C(=O)N(CC)CCN(C)C)cn2c1N(C)C(=O)C1CCCCC1` gave TDP1 cell noCPT 0%, IL-1B inflam inh 9 and TDP1 cell CPT 10%.
Screening CCCCN1CCCCC1(C)C(=O)NCc1cccc(OC)c1 (stereo unspecified) returned TDP1 cell noCPT inconclusive, IL-1B inflam inh 29 and TDP1 cell CPT -30%.
COCCOC(=O)C1=C(C)OC(N)=C(C#N)C1c1ccc2c(c1)OCO2 (stereo unspecified) was read as TDP1 cell noCPT inconclusive, ELG1 DNA repair 11%, IL-1B inflam inh -13, RORgamma inh inconclusive and TDP1 cell CPT inconclusive.
`CCC1CCCCN1S(=O)(=O)c1ccc(NC(=O)c2cccnc2)cc1` (stereo unspecified) gave TDP1 cell noCPT inconclusive, ELG1 DNA repair 13%, IL-1B inflam inh 59, RORgamma inh 2%, VP16 counter -3% and TDP1 cell CPT -21%.
`C=CCC1(c2ccccc2)Oc2ccc(C)cc2-c2nc3cc(Cl)c(Cl)cc3nc21` (stereo unspecified) gave RORgamma inh -9%[10 µM] and VP16 counter -13%[10 µM].
For CCOC(=O)c1ccc(O)c(-n2cc3c(c2-c2ccccc2)c(=O)n(C)c(=O)n3C)c1 the results were TDP1 cell noCPT 15µM*, IL-1B inflam inh 23 and TDP1 cell CPT inconclusive.
`Cn1c(=O)c2nc(-c3ccccc3)oc2c2ccccc21` gave TDP1 cell noCPT 16µM*, ELG1 DNA repair inconclusive, IL-1B inflam inh 2, RORgamma inh 8%, VP16 counter -10% and TDP1 cell CPT -24%.
Screening O=C(CSC1=NCCS1)NC(c1ccccc1)c1ccccc1 returned TDP1 cell noCPT 16µM*, ELG1 DNA repair -10%, IL-1B inflam inh -72*, RORgamma inh 2%, VP16 counter inconclusive and TDP1 cell CPT inconclusive.
For O=C(Nc1cccc(S(=O)(=O)NC2=NCCC2)c1)c1cnc(Cl)c(Cl)c1 the results were TDP1 cell noCPT -18%, ELG1 DNA repair -18%, IL-1B inflam inh -30 and TDP1 cell CPT -21%.
For CCOC(=O)c1nc(Nc2ccc(N3CCOCC3)cc2)c2ccccc2n1 the results were TDP1 cell noCPT inconclusive, ELG1 DNA repair inconclusive, IL-1B inflam inh -84*, RORgamma inh -3%, VP16 counter 11% and TDP1 cell CPT inconclusive.
For CCN(C(=O)c1cnc(N2CCOCC2)c2ccccc12)c1cc(C)ccc1C the results were TDP1 cell noCPT inconclusive and TDP1 cell CPT 23µM*.
`C=CCN=c1scc(-c2ccco2)n1/N=C/c1ccc(O)c(O)c1O` gave TDP1 cell noCPT 5.8µM*, ELG1 DNA repair inconclusive, IL-1B inflam inh -51*, RORgamma inh 3.2µM*, VP16 counter 10µM* and TDP1 cell CPT 10µM*.
Screening O=C(COc1ccc(-c2ccccc2)cc1)N1CCCC1 returned TDP1 cell noCPT inconclusive, ELG1 DNA repair -14%, IL-1B inflam inh -15, RORgamma inh -3%, VP16 counter -2% and TDP1 cell CPT 4%.
For CCc1ccc(N=C2NC(=O)/C(=C/c3cc(OC)c(OC)c(OC)c3)S2)cc1 the results were TDP1 cell noCPT inconclusive, ELG1 DNA repair inconclusive, IL-1B inflam inh -3, RORgamma inh inconclusive, VP16 counter inconclusive and TDP1 cell CPT inconclusive.
Screening CC(C)(CNC(=O)C1c2ccccc2-c2ccccc21)N1CCOCC1 returned TDP1 cell noCPT 2%, ELG1 DNA repair 0%, IL-1B inflam inh -68*, RORgamma inh -13%, VP16 counter 4% and TDP1 cell CPT 9%.
